A selection: hits, their analogues and other compounds. The true share with any hit is near 3.2%.
GDH-TPI inh: counter-screen for M. tuberculosis FBA inhibitors: GDH-TPI coupled enzymes; actives 1.2% (n = 360,000); GDH-TPI coupled enzyme counterscreen, NADH absorbance; inhibition, % at 4.8 µM; in the data active means inhibition above about 30%
SSB-PriA inh: inhibitors of Klebsiella pneumoniae PriA binding to SSB C-terminal tail; inhibition, % at 33 µM; actives 0.6% (n = 430,000); AlphaScreen SSBct-PriA binding, biotinylated peptide; in the data active means inhibition mostly above about 37%, no sharp cut-off; inactive means mostly below about 20%
Mtb bLac sens: beta-lactam sensitization of Mtb H37Rv | inhibition, % at 25 µM | actives 0.27% (n = 330,000) | AID 434955 | M. tuberculosis H37Rv growth with meropenem, percent inhibition; call rule not given here;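 further: growth measured after seven days incubation then overnight dye step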
Mtb UGM inh: Mtb UDP-galactopyranose mutase inhibition; inhibition, % at 10 µM; P9WIQ1; purified UGM, fluorescence polarization probe displacement; actives 0.06% (n = 320,000); AID 504406; in the data active means inhibition above about 10%, passing the limit was not always enough
Target sequence (P9WIQ1 whole entry, looked up): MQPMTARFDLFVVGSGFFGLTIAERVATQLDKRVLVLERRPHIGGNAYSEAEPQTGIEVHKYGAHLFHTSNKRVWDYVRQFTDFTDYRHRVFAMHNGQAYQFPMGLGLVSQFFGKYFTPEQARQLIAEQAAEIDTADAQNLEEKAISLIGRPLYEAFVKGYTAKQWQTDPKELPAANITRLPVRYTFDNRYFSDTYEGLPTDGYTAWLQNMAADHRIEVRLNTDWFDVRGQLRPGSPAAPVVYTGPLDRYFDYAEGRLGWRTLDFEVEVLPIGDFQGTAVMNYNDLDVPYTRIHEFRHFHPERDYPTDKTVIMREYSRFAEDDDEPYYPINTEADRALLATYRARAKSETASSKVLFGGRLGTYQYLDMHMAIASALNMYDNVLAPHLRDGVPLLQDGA
Mtb FBA inh: inhibits M. tuberculosis FBA enzyme | purified M. tuberculosis FBA, fluorescence read-out | inhibition, % at 1 µM | actives 2.3% (n = 360,000); in the data active means inhibition above about 27%
Rv3671c inh: inhibits the M. tuberculosis serine protease Rv3671c; P9WHR9; inhibition, % at 5.96 µM; actives 0.048% (n = 320,000); in the data active means inhibition above about 38%;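 further: extracellular domain of Rv3671c used as enzyme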
A number is an active result; n = inactive; x = not tested or not shown; + = active, no number.

SMILES	GDH-TPI inh	SSB-PriA inh	Mtb bLac sens	Mtb UGM inh	Mtb FBA inh	Rv3671c inh
O=C1NCCC/C1=N\Nc1ccc(Br)cc1	37.4	x	n	n	n	n
Cc1c(Cl)cccc1S(=O)(=O)NCC1CCN(C(=O)c2cccnc2)CC1	x	n	x	x	x	x
Cc1cc(C)c(S(=O)(=O)Nc2ccc(C(=O)O)cc2)cc1S(=O)(=O)Nc1ccc(C(=O)O)cc1	n	n	n	11	n	n
O=C1CC(C(=O)Nc2ccc(Cl)c(Cl)c2)SC(=N/N=C/c2ccco2)N1 (stereo not given)	x	n	x	x	x	x
Cc1csc(CN2CCN(C(=O)c3cc(=O)c4ccccc4o3)CC2)n1	x	n	x	x	x	x
CCN(CCCCN1C(=O)c2ccccc2C1=O)c1ccc2c(c1)C(=O)N(C)C2=O	43.4	n	n	n	n	n
CCCCn1c(N)c(N(CC(C)C)C(=O)COC(=O)c2ccccc2NCCO)c(=O)[nH]c1=O	n	n	n	n	125.0	n
Cc1cccc(OCC(=O)Nc2nnc(-c3ccco3)s2)c1	n	n	n	n	n	n
CCOC(=O)/C(=N\Nc1ccc(Br)cc1)N1CC(C)OC(C)C1 (stereo not given)	37.0	x	n	n	n	n
Cc1c(C=NNC(=O)COc2ccccc2[N+](=O)[O-])c2ccccc2n1C	x	n	x	x	x	x
O=C(Nc1ccc(-c2nc3ccccc3o2)cc1)c1ccc2c(c1)OCO2	36	n	n	n	n	n
Cc1cc(C)n(-c2nc(CCNC(=O)Nc3ccc4c(c3)OCO4)cs2)n1	x	n	x	x	x	x
O=C(NCCCc1ccccc1)C1CC(=O)N(c2ccc3c(c2)OCCO3)C1 (stereo not given)	n	n	n	n	n	n
O=C(Nc1cnc2cc(C(F)(F)F)nn2c1)c1c(F)cccc1Cl	x	n	x	x	x	x
O=C1C(=O)c2cccnc2-c2ncccc21	x	x	x	x	n	x
CCOc1ccc(NC(=O)c2csc3c2CCCC3)cc1	n	115	n	n	n	n
Cc1cc(=O)oc2cc(NC(=O)c3ccccc3C(=O)O)ccc12	n	n	n	n	+	n
O=[N+]([O-])c1ccc(Cl)cc1Sc1nc2ccccc2o1	n	49	n	n	n	n
CC(=O)Oc1ccc2c3c(c(=O)oc2c1)CCCC3	n	n	n	n	195	n
CCCCOc1ccc(C(=O)NCc2cc(C)oc2C)cc1	x	n	x	x	x	x
CCCc1cc(=O)oc2c3c(cc(OCC(=O)N4CCC(C(=O)O)CC4)c12)OC(C)(C)CC3	n	x	x	x	+	x
Cc1ccc(/C=N/NC(=O)c2cc3c(s2)CCCC3)o1	40	x	n	n	n	n
CC(=O)c1ccc(Nc2cc(C)nc3c(C)cc(C)cc23)cc1	n	n	n	n	n	n
CC1(C)Cc2c(sc3c2C(=O)NC(c2cccnc2)N3)CO1 (stereo not given)	n	n	n	n	n	n
CC1CCN(C(=O)CN2C(=O)c3cccc4cccc(c34)C2=O)CC1	35	n	n	n	n	n
SMILES	GDH-TPI inh	SSB-PriA inh	Mtb bLac sens	Mtb UGM inh	Mtb FBA inh	Rv3671c inh
Cn1cnnc1SCc1ccc(O)c2ncccc12	x	125	x	x	x	x
N#C/C(=C/c1cccs1)c1ccccn1	33	n	n	n	n	n
COCCCNC(=O)c1cc2cc3cc(OC)ccc3nc2o1	n	n	n	n	122	n
N#Cc1nc(-c2ccc(S(=O)(=O)N3CCOCC3)cc2)oc1N1CCN(Cc2ccccc2)CC1	x	n	x	x	x	x
O=C(N/N=C/c1ccc(OC(=O)c2ccco2)cc1)c1ccc[n+]([O-])c1	36.2	x	n	n	n	n
O=C(O)c1ccc(-c2ccc(/C=N/Nc3ccc([N+](=O)[O-])cc3)o2)cc1	52	n	n	n	n	n
COCCNC(=O)NCc1cncc(-c2cccs2)c1	x	n	x	x	x	x
Cc1cc(C)cc(Cn2c3ccc(NC(=O)NCc4ccccc4)cc3c(=O)n2C)c1	n	x	x	x	172	x
CCNC(=O)CSc1nc2ccccc2c(=O)n1CCCOC(C)C	n	n	n	n	n	n
COc1cccc2sc(Nc3nnc(-c4ccco4)o3)nc12	x	n	x	x	x	x
CCOc1ccc2c(C)c(Cl)c(=O)oc2c1	n	n	n	n	+	n
CCCCCn1c(-c2ccco2)nc2nc3ccccc3nc21	n	n	n	n	+	n
O=C1CN(CCc2ccccc2F)C2CS(=O)(=O)CC2N1c1ccccc1 (stereo not given)	x	n	x	x	x	x
Cc1cc(C(=O)COC(=O)c2n[nH]c3ccccc23)c(C)n1C	n	n	n	n	n	n
COc1cccc(C=Nn2c(N)nc3ccccc32)c1OC	x	n	x	x	x	x
COc1cccc(-n2c([S-])c(C(=O)Nc3ccc(S(=O)(=O)N4CCOCC4)cc3)[n+]3cc(C(N)=O)ccc23)c1	31	n	n	n	n	n
COc1ccc(-c2csc3c(=O)[nH]cnc23)cc1OC	x	n	x	x	x	x
[O-]C(=C(C(=S)Nc1cccc2ccccc12)[n+]1ccccc1)c1ccc(OC(F)F)cc1	x	n	x	x	x	x
CSc1nc(C)cc(OCNC(=O)c2ccc(Cl)cc2)n1	x	n	x	x	x	x
CCOc1ccc(C=NNC(=O)c2cc3c(OC)cc(OC)c(OC)c3[nH]2)cc1	x	n	x	x	x	x
CCOC(=O)Cc1csc(NC(=O)Cn2cnc(-c3ccc(C)cc3)cc2=O)n1	x	n	x	x	x	x
Cn1c(C2CCCN(S(C)(=O)=O)C2)nn(CC(=O)NCCc2ccccc2)c1=O (stereo not given)	x	n	x	x	x	x
Cc1ccc(S(=O)(=O)C(C#N)c2nc3ccccc3nc2N2CCCC2)cc1 (stereo not given)	n	n	n	n	128	n
CC1CCCCC1NC(=O)c1cc2c(=O)n3ccccc3nc2n1C (stereo not given)	n	n	n	n	180	n
O=C(NC[C@@H](c1ccsc1)N1CCOCC1)c1ccccc1Cl	x	n	x	x	x	x
SMILES	GDH-TPI inh	SSB-PriA inh	Mtb bLac sens	Mtb UGM inh	Mtb FBA inh	Rv3671c inh
CC(C)NC(=S)N/N=C/c1cccs1	38	x	n	n	n	n
CCc1cc(C(=O)COc2ccccc2F)c(O)cc1O	38	n	n	n	n	n
NC(=O)N\N=C/C=C/C=C/c1ccc(F)cc1	53	x	n	n	n	n
CC(C)(O[C@@H]1O[C@H](CO)[C@@H](O)[C@H](O)[C@H]1O)[C@H]1Cc2cc3ccc(=O)oc3cc2O1	33	n	n	n	+	n
CC[C@@H](NS(=O)(=O)c1ccc(C)cc1)C(=O)Oc1ccc2c3c(c(=O)oc2c1)CCC3	n	n	n	x	+	n
Oc1c(C(Nc2nc3ccccc3s2)c2ccc(OC(F)F)cc2)ccc2cccnc12 (stereo not given)	x	n	x	x	x	x
CC(=O)Nc1cccc(-c2ccnc3c2CC(C)(C(=O)NCc2ccc(N(C)C)cc2)O3)c1 (stereo not given)	n	x	x	x	n	x
COc1ccc(C2(C)NN=C3Sc4ccccc4N32)cc1 (stereo not given)	x	41	x	x	x	x
CC(Oc1ccc2c(-c3ccccc3)cc(=O)oc2c1)C(=O)NCCN1CCOCC1 (stereo not given)	n	n	n	n	n	n
Cc1ccccc1-n1c(C)cc(/C=N/NC(=O)c2ccncc2)c1C	31	x	n	n	n	n
COCC(=O)Nc1ccc2c(c1)N(C(=O)C1CC1)CC2	x	n	x	x	x	x
CCOC(=O)C(C)Sc1nnc2c3ccccc3n(C)c2n1 (stereo not given)	32	n	n	n	n	n

Compound activity as filed in PubChem BioAssay.
